PubChem BioAssay (NCI)
This is part of a sample that, as a whole, favours compounds with a hit. Of some 83,000 tested, about 20% had one in any assay.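 Negative percent growth values reflect cell death: -40 means 40% of the cells present at the start died, and -100 means all died.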 Values without a mark were called inactive. The source made the active and inactive calls. Rule for the calls: active = growth percent below 10; inactive = the rest.

Columns and labels:
Assay in all cases: NCI-60 one-dose screen, 48 h (100 = growth as untreated, 0 = no growth, -100 = all killed)
Conditions in all cases: 10 µM unless noted
T-47D breast = tested on: T-47D breast
BT-549 breast = tested on: BT-549 breast
MDA-MB-435 melanoma = tested on: MDA-MB-435 melanoma
SW-620 colon = tested on: SW-620 colon
HCT-116 colon = tested on: HCT-116 colon
HCC-2998 colon = tested on: HCC-2998 colon
KM12 colon = tested on: KM12 colon
MCF7 breast = tested on: MCF7 breast

Compound | growth (T-47D breast) | growth (BT-549 breast) | growth (MDA-MB-435 melanoma) | growth (SW-620 colon) | growth (HCT-116 colon) | growth (HCC-2998 colon) | growth (KM12 colon) | growth (MCF7 breast)
O=C(Nc1ccccc1O)c1ccc(CNC(=O)c2ccsc2Nc2ccnc(C(F)(F)F)c2)cc1 | 25% | 51.7% | 14.9% | 19.1% | 15.9% | 44.5% | 30% | –
Ic1ccccc1I | 107% | 115% | 111% | 108% | 98.5% | 98.2% | 104% | –
Clc1ccc(-c2cc(-c3ccccc3)nc(NCCNc3ccnc4cc(Cl)ccc34)n2)cc1 | 11.8% | 88.3% | -56.9% (active) | -63% (active) | -79.4% (active) | -88.9% (active) | -5.53% (active) | –
COc1ccc(/C=C/c2c(C(=O)/C=C/c3ccccc3)c(C)nc3ccccc23)cc1 | 12.9% | 31.4% | -33% (active) | 2% (active) | -70.1% (active) | 12.3% | 3.01% (active) | –
COc1ccc2[nH]cc(-c3nc(-c4c[nH]c5c(Cl)nccc45)cs3)c2c1 | 24.5% | 51.3% | 51.8% | 1.95% (active) | – | 68.6% | 33.3% | 54.7%
C=C(C)[C@@H]1CC[C@]2(COC(C)=O)CC[C@]3(C)[C@H](CC[C@@H]4[C@@]5(C)CCCN(C(C)=O)C(C)(C)[C@@H]5CC[C@]43C)[C@@H]12 | 10.9% | 88.6% | 4.85% (active) | -53.9% (active) | -35.7% (active) | -28.8% (active) | 5.81% (active) | –
CSC(SC)=C(C#N)c1nc2ccccc2s1 | 33.2% | 13.1% | 76.5% | 81.5% | 14.2% | 82.2% | 58.3% | –
CCOC(=O)c1[nH]c2c(c1C)-c1[nH]c(=O)c(S(=O)(=O)c3ccccc3)cc1SC2 | 1.66% [100 µM] (active) | 32.7% [100 µM] | 24.2% [100 µM] | 49.1% [100 µM] | – | 75.1% [100 µM] | 28.1% [100 µM] | –
O=c1c2c3c(sc2n2c(-c4cc(-c5ccccc5)no4)nnc2n1Cc1ccccc1)CCCC3 | 53.3% | 91.9% | 106% | 106% | 81.6% | 101% | 95.5% | –
